Results reported in the supplement of paper PMC6555819.

Key:
Experiment in all cases: PBM binding z-score (relative to random genomic background probes); higher = stronger binding; sequences stand for … in GC…GCGATTGACAGCGTAGAATGAAGG
[1] = system: RARb homodimer (NR concentration 270 nM)
Summary of the method: (§1)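 For binding z-scores, the reference was random background probes on custom Agilent 4×180K protein-binding microarrays. These arrays were incubated 1 h with ligand-free nuclear receptor dimers in PBS pH 7.4, 2% milk, 0.02% Triton X-100, 1 mM DTT, 0.2 mg/mL BSA and 0.4 mg/ml salmon testes DNA. Fluorescence was scanned after antibody detection of each partner (one per run) and regression-normalized.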

[2] = system: RARg:RXRa (NR concentration 270 nM, RXRa partner concentration 90 nM)
Summary of the method: as §1

[3] = system: RARg homodimer (NR concentration 270 nM)
Summary of the method: as §1

[4] = system: RXRa DBDmut IVT, anti-RXR (DBD mutation: RXRa K156A/R161A, NR concentration 90 nM)
Summary of the method: as §1

[5] = system: RXRa homodimer (NR concentration 180 nM)
Summary of the method: as §1

[6] = system: THRa:RXRa (NR concentration 90 nM, RXRa partner concentration 90 nM)
Summary of the method: as §1

[7] = system: THRa homodimer (NR concentration 90 nM)
Summary of the method: as §1

[8] = system: VDR homodimer (NR concentration 270 nM)
Summary of the method: as §1

| Sequence | PBM binding z-score [1] | PBM binding z-score [2] | PBM binding z-score [3] | PBM binding z-score [4] | PBM binding z-score [5] | PBM binding z-score [6] | PBM binding z-score [7] | PBM binding z-score [8] |
| --- | --- | --- | --- | --- | --- | --- | --- | --- |
| ATCTCTAGGTAACAGGTTCAGTGAAAGAGAGGAC | 1.15 | 0.818 | 0.667 | 0.757 | 0.828 | 1.58 | 1.34 | 2.78 |
| CCTTACGGTTCACGAGGTTATAGCACGACGAGCG | 2 | 2.73 | 1.5 | 3.15 | 4.01 | 2.8 | 1.26 | 3.82 |
| CCAGACAGGTGTGAAGGTAACTCAGCCTCGATTA | 0.327 | -0.276 | -0.122 | 0.399 | -0.117 | 0.116 | 0.347 | 0.0431 |
| CTCGAAAGGTCGGTTGAGGAGAGTATACGGATAA | 1.66 | 2.45 | 2.43 | 0.577 | 1.74 | 4.2 | -0.262 | 0.602 |
| CCTCGGAGGACAACAAGAGGTCAGAGCTGCCAGA | 3.8 | 4.13 | 3.8 | 0.726 | 2.93 | 2.86 | 0.992 | 1.54 |
| CCTTACGGGTCTCGAGGTTATAGCACGACGAGCG | 0.421 | 0.66 | 0.422 | -0.815 | 1.27 | 1.05 | -0.08 | 0.435 |
| CGAACTAGGTCAAGGACAGTTAATCTCCGCACGC | 3.38 | 3.88 | 4.87 | 1.65 | 2.89 | 3.09 | 2.12 | 0.602 |
